# Measurements reported in PubChem BioAssay (Tox21).
# Unmarked numbers belong to inactive results. Inconclusive results are not listed. Where a call stands in place of a potency, no number is given. Activity calls are given as the source filed them. Unless noted, calls follow the shape of the dose curve; as a rule, active = well fitted curve in the direction sought with a large enough effect in the repeat runs; inconclusive = weak or mixed curves; inactive = no such curve, though single readings can be large; an effect the other way counts as inactive or inconclusive.
# Experiments:
# [1] = qHTS assay to identify small molecule agonists of the hypoxia (HIF-1) signaling pathway (AID 1224846; active = well fitted activation curve with a large enough effect in the signal ratio in the repeat runs, not every such curve was filed as active; the % refers to the signal ratio)
# Method in brief: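 Hypoxia-pathway activation was scored as increased beta-lactamase from an HRE-controlled reporter in ME-180 cells; plated at 2,000 cells per well with 0.5% dialyzed FBS, they were exposed 17 hrs to compounds and then given CCF4-AM.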
# [2] = qHTS assay to identify small molecule agonists of H2AX - cell viability counter screen (AID 1224847; calls by dose curve; also: nearly all actives have a fitted effect of over 30% in size; also: potency is read from the fitted curve at half-maximal effect)
# Method in brief: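 Cells plated first: CHO-K1, 1000 per well in 10% FBS medium, incubated overnight at 37C. Then 15-point compound titration added (final DMSO 0.76%) for 3 hr. Finally CellTiter-Glo added and luminescence read.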
# [3] = qHTS RealTime-Glo MT Cell Viability Assay in HepG2 cells - 24 hour (AID 1224867); also: nearly all actives have a fitted effect of over 50% in size; also: potency is read from the fitted curve at half-maximal effect
# Method in brief: (§1)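 qHTS, HepG2, 600 cells/well, RealTime-Glo (NanoLuc + prosubstrate) added with cells; 5 h preincubation; DMSO compound addition; 37 C; luminescence at 0/8/16/24/32/40 h.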
# [4] = qHTS RealTime-Glo MT Cell Viability Assay in HEK293 cells - 32 hour (AID 1224868); also: nearly all actives have a fitted effect of over 50% in size; also: potency is read from the fitted curve at half-maximal effect
# Method in brief: (§2)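 Assay medium contained NanoLuc luciferase plus cell-permeant prosubstrate, added with HEK293 cells at 600 cells/well. After 5 h at 37 C/5% CO2 compounds were added; plates stayed at 37 C for 40 h with serial luminescence reads.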
# [5] = A CellTox Green Cytotoxicity Assay to monitor cytotoxicity in HEK293 cells - 0 hour (AID 1224869); also: nearly all actives have a fitted effect of over 50% in size
# Method in brief: (§3)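 Seeding of HEK293 cells together with cytotoxicity dye preceded a 5 h incubation at 37 C/5% CO2. Test compounds in DMSO were then added and fluorescence monitored across 40 h.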
# [6] = qHTS RealTime-Glo MT Cell Viability Assay in HepG2 cells - 40 hour (AID 1224870); also: nearly all actives have a fitted effect of over 50% in size; also: potency is read from the fitted curve at half-maximal effect
# Method in brief: (§4)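 Real-time viability: cells seeded at 600 per well together with NanoLuc and cell-permeant prosubstrate, compounds added after 5 h incubation. Luminescence tracked at 0, 8, 16, 24, 32 and 40 h of exposure.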
# [7] = A CellTox Green Cytotoxicity Assay to monitor cytotoxicity in HEK293 cells - 40 hour (AID 1224871); also: nearly all actives have a fitted effect of over 45% in size; also: potency is read from the fitted curve at half-maximal effect
# Method in brief: as §3
# [8] = qHTS RealTime-Glo MT Cell Viability Assay in HEK293 cells - 16 hour (AID 1224872)
# Method in brief: as §2
# [9] = qHTS RealTime-Glo MT Cell Viability Assay in HepG2 cells - 8 hour (AID 1224873); also: nearly all actives have a fitted effect of over 55% in size; also: potency is read from the fitted curve at half-maximal effect
# Method in brief: as §4
# [10] = qHTS RealTime-Glo MT Cell Viability Assay in HEK293 cells - 40 hour (AID 1224874); conditions: RealTime-Glo luminescence; max response: stronger effect = lower value; also: nearly all actives have a fitted effect of over 50% in size; also: potency is read from the fitted curve at half-maximal effect
# Method in brief: (§5)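 Tox21 screen in HEK293 using RealTime-Glo MT chemistry, with cells and reagent co-dispensed. Luminescence proportional to viable cell number was captured at intervals during 40 h compound exposure at 37 C.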
# [11] = A CellTox Green Cytotoxicity Assay to monitor cytotoxicity in HEK293 cells - 24 hour (AID 1224875); also: nearly all actives have a fitted effect of over 45% in size; also: potency is read from the fitted curve at half-maximal effect
# Method in brief: as §3
# [12] = A CellTox Green Cytotoxicity Assay to monitor cytotoxicity in HepG2 cells - 16 hour (AID 1224876); also: nearly all actives have a fitted effect of over 45% in size
# Method in brief: (§6)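 Nonlytic assay: viable cells exclude the dye, so fluorescence scales with cell death. HepG2 at 600 cells/well, compounds added after 5 h, signal read across 40 h.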
# [13] = qHTS RealTime-Glo MT Cell Viability Assay in HepG2 cells - 32 hour (AID 1224877); also: nearly all actives have a fitted effect of over 55% in size; also: potency is read from the fitted curve at half-maximal effect
# Method in brief: as §1
# [14] = A CellTox Green Cytotoxicity Assay to monitor cytotoxicity in HepG2 cells - 24 hour (AID 1224878); also: nearly all actives have a fitted effect of over 45% in size; also: potency is read from the fitted curve at half-maximal effect
# Method in brief: as §6
# [15] = qHTS RealTime-Glo MT Cell Viability Assay in HEK293 cells - 0 hour (AID 1224880); also: nearly all actives have a fitted effect of over 45% in size; also: potency is read from the fitted curve at half-maximal effect
# Method in brief: as §5
# [16] = A CellTox Green Cytotoxicity Assay to monitor cytotoxicity in HEK293 cells - 32 hour (AID 1224881); also: nearly all actives have a fitted effect of over 40% in size; also: potency is read from the fitted curve at half-maximal effect
# Method in brief: as §3
# [17] = qHTS assay to identify small molecule antagonists of the estrogen related receptor (ERR) signaling pathway from Tox21 library (AID 1224848); also: nearly all actives have a fitted effect of over 50% in size; also: potency is read from the fitted curve at half-maximal effect
# Method in brief: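 Antagonist-mode screen of the Tox21 10K library in an NTP-provided ERR reporter cell line; 18 h compound exposure at 37 C, luminescence measured with ONE-Glo.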
# [18] = qHTS assay to identify small molecule agonists of the estrogen related receptor (ERR) signaling pathway from Tox21 library (AID 1224849; calls by dose curve; also: nearly all actives have a fitted effect of over 15% in size); conditions: ERR reporter cell line, ONE-Glo luciferase, 18 h; at 92.4 µM (top of the series) unless noted
# Method in brief: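 Six hours post-seeding at 37 C/5% CO2, ERR cells receive DMSO-solubilised compounds; after 18 h at 37 C, ONE-Glo reagent is applied and luminescence recorded.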
# [19] = A CellTox Green Cytotoxicity Assay to monitor cytotoxicity in HepG2 cells - 40 hour (AID 1224879); also: nearly all actives have a fitted effect of over 40% in size; also: potency is read from the fitted curve at half-maximal effect
# Method in brief: as §6
# [20] = qHTS assay to identify small molecule agonists of H2AX (AID 1224845; active = well fitted activation curve with a large enough effect in the signal ratio in the repeat runs, not every such curve was filed as active; the % refers to the signal ratio)
# Method in brief: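 Phospho-H2AX Ser139 measured by HTRF (ex 320 nm; em 665 and 620 nm) after 24 hr antibody incubation. Compounds, 15 concentrations, 0.76% DMSO, were applied to CHO-K1 cells for 3hr at 37C before lysis.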
smiles,measurement,setting,value
Cc1cc([N+](=O)[O-])ccc1N,outcome,[1],inactive
same,Potency,[2],inactive
same,Potency,[3],inactive
same,Potency,[4],inactive
same,Potency,[5],inactive
same,Potency,[6],inactive
same,Potency,[7],inactive
same,Potency,[8],inactive
same,Potency,[9],inactive
same,max response,[10],-19.2%
same,Potency,[11],inactive
same,Potency,[12],inactive
same,Potency,[13],inactive
same,Potency,[14],inactive
same,Potency,[15],inactive
same,Potency,[16],inactive
O=C1NC(=O)c2cccc3cccc1c23,outcome,[1],inactive
same,Potency,[2],inactive
same,Potency,[3],inactive
same,Potency,[4],inactive
same,Potency,[5],inactive
same,Potency,[6],inactive
same,Potency,[9],inactive
same,max response,[10],-4.43%
same,Potency,[11],inactive
same,Potency,[12],inactive
same,Potency,[14],inactive
same,Potency,[15],inactive
same,Potency,[16],inactive
CCN(CC)c1cccc(O)c1,outcome,[1],inactive
same,Potency,[2],inactive
same,Potency,[17],inactive
same,"activity change, positive = activation",[18],2.77%
same,Potency,[3],inactive
same,Potency,[4],inactive
same,Potency,[5],inactive
same,Potency,[6],inactive
same,Potency,[7],inactive
same,Potency,[8],inactive
same,Potency,[9],inactive
same,max response,[10],7.38%
same,Potency,[11],inactive
same,Potency,[12],inactive
same,Potency,[13],inactive
same,Potency,[19],inactive
same,Potency,[15],inactive
same,Potency,[16],inactive
Cc1c(C2(c3cc(Br)c(O)c(Br)c3C)OS(=O)(=O)c3ccccc32)cc(Br)c(O)c1Br,outcome,[1],inactive
same,Potency,[2],9.77 µM (active)
same,Potency,[17],11.8 µM (active)
same,"activity change, positive = activation",[18],-68%
same,Potency,[3],inactive
same,Potency,[4],inactive
same,Potency,[5],inactive
same,Potency,[6],inactive
same,Potency,[8],inactive
same,Potency,[9],inactive
same,max response,[10],-21.5%
same,Potency,[11],inactive
same,Potency,[12],inactive
same,Potency,[13],inactive
same,Potency,[14],inactive
same,Potency,[19],inactive
same,Potency,[15],15 µM (active)
same,Potency,[16],inactive
COc1cc(NCc2ccc3nc(N)nc(N)c3c2C)cc(OC)c1OC,outcome,[1],inactive
same,Potency,[2],0.22 µM (active)
same,Potency,[17],0.0473 µM (active)
same,"activity change, positive = activation",[18],-56.3% [at 42.5 µM]
same,Potency,[3],inactive
same,Potency,[4],0.0268 µM (active)
same,Potency,[5],inactive
same,Potency,[6],inactive
same,Potency,[7],inactive
same,Potency,[9],inactive
same,Potency,[10],0.0239 µM (active)
same,Potency,[11],inactive
same,Potency,[12],inactive
same,Potency,[14],inactive
same,Potency,[19],inactive
same,Potency,[15],inactive
same,Potency,[16],inactive
Nc1nc2ccc(OC(F)(F)F)cc2s1,Potency,[20],inactive
same,Potency,[2],inactive
same,Potency,[3],inactive
same,Potency,[6],inactive
same,Potency,[7],inactive
same,Potency,[9],inactive
same,Potency,[11],inactive
same,Potency,[12],inactive
same,Potency,[13],inactive
same,Potency,[15],inactive
same,Potency,[16],inactive
O=C1OC(=O)c2c(Br)c(Br)c(Br)c(Br)c21,outcome,[1],inactive
same,Potency,[2],inactive
same,Potency,[3],inactive
same,Potency,[4],inactive
same,Potency,[5],inactive
same,Potency,[6],inactive
same,Potency,[7],inactive
same,Potency,[8],inactive
same,Potency,[9],inactive
same,max response,[10],-18%
same,Potency,[11],inactive
same,Potency,[12],inactive
same,Potency,[14],inactive
same,Potency,[19],inactive
same,Potency,[15],inactive
same,Potency,[16],inactive
CC1CCC(C(C)CS)CC1S (configuration not stated),Potency,[2],inactive
same,Potency,[17],inactive
same,"activity change, positive = activation",[18],4.8%
same,Potency,[3],inactive
same,Potency,[4],inactive
same,Potency,[5],inactive
same,Potency,[6],inactive
same,Potency,[7],49 µM (active)
same,Potency,[8],inactive
same,Potency,[9],inactive
same,max response,[10],10.8%
same,Potency,[12],inactive
same,Potency,[14],inactive
same,Potency,[19],inactive
same,Potency,[15],inactive
same,Potency,[16],49 µM (active)
CC/C=C\C/C=C\C/C=C\CCCCCCCC(=O)OCC,outcome,[1],inactive
same,Potency,[2],inactive
same,"activity change, positive = activation",[18],-28.4%
same,Potency,[3],inactive
same,Potency,[4],inactive
same,Potency,[5],inactive
same,Potency,[6],inactive
same,Potency,[8],inactive
same,Potency,[9],inactive
same,max response,[10],-15.2%
same,Potency,[12],inactive
same,Potency,[13],inactive
same,Potency,[16],inactive
CCCCCCCC(=O)Oc1c(Br)cc(C#N)cc1Br,Potency,[20],inactive
same,Potency,[17],48.4 µM (active)
same,"activity change, positive = activation",[18],-61.8%
same,Potency,[3],inactive
same,Potency,[4],38.8 µM (active)
same,Potency,[5],inactive
same,Potency,[6],inactive
same,Potency,[9],inactive
same,Potency,[10],38.8 µM (active)
same,Potency,[11],inactive
same,Potency,[12],inactive
same,Potency,[13],inactive
same,Potency,[14],inactive
same,Potency,[19],inactive
same,Potency,[15],inactive
Nc1ccc(NC(=O)c2ccc(N)cc2)cc1,outcome,[1],inactive
same,Potency,[2],inactive
same,Potency,[17],inactive
same,Potency,[3],inactive
same,Potency,[4],inactive
same,Potency,[5],inactive
same,Potency,[6],inactive
same,Potency,[8],inactive
same,Potency,[9],inactive
same,max response,[10],-13%
same,Potency,[11],inactive
same,Potency,[12],inactive
same,Potency,[13],inactive
same,Potency,[14],inactive
same,Potency,[19],inactive
same,Potency,[15],inactive
same,Potency,[16],inactive
O=C(C(=O)c1ccco1)c1ccco1,outcome,[1],inactive
same,Potency,[2],inactive
same,Potency,[3],inactive
same,Potency,[5],inactive
same,Potency,[6],inactive
same,Potency,[9],inactive
same,Potency,[12],inactive
same,Potency,[13],inactive
same,Potency,[14],inactive
same,Potency,[19],inactive
same,Potency,[15],inactive
same,Potency,[16],inactive
CCN(CC)C(=O)/C(C#N)=C/c1cc(O)c(O)c([N+](=O)[O-])c1,Potency,[2],inactive
same,Potency,[3],inactive
same,Potency,[5],inactive
same,Potency,[6],inactive
same,Potency,[8],inactive
same,Potency,[9],inactive
same,max response,[10],29.1%
same,Potency,[11],inactive
same,Potency,[12],inactive
same,Potency,[13],inactive
same,Potency,[19],inactive
same,Potency,[15],inactive
same,Potency,[16],inactive
C[C@@H]1[C@H](O)[C@@H](C)/C=C/C=C\C=C\C=C\C=C\C=C\C=C\[C@H](O[C@@H]2O[C@H](C)[C@@H](O)[C@H](N)[C@@H]2O)C[C@@H]2O[C@](O)(C[C@@H](O)C[C@@H](O)[C@H](O)CC[C@@H](O)C[C@@H](O)CC(=O)O[C@H]1C)C[C@H](O)[C@H]2C(=O)O (stereo in doubt),Potency,[2],inactive
same,Potency,[3],inactive
same,Potency,[4],inactive
same,Potency,[5],inactive
same,Potency,[6],inactive
same,Potency,[9],inactive
same,max response,[10],-0.557%
same,Potency,[12],inactive
same,Potency,[13],inactive
same,Potency,[14],inactive
same,Potency,[19],inactive
same,Potency,[15],inactive
O=[N+]([O-])C1(Br)COCOC1,Potency,[2],113 µM (active)
same,"activity change, positive = activation",[18],-12.2%
same,Potency,[3],54.9 µM (active)
same,Potency,[4],34.7 µM (active)
same,Potency,[5],inactive
same,Potency,[6],49 µM (active)
same,Potency,[7],49 µM (active)
same,Potency,[9],54.9 µM (active)
same,Potency,[10],34.7 µM (active)
same,Potency,[11],54.9 µM (active)
same,Potency,[13],49 µM (active)
same,Potency,[14],54.9 µM (active)
same,Potency,[19],43.6 µM (active)
same,Potency,[15],inactive
same,Potency,[16],54.9 µM (active)
